# Data as given in publication PMC7862700, “An all-to-all approach to the identification of sequence-specific readers for epigenetic DNA modifications on cytosine”.
# Assays:
# Assay in all cases: DAPPL (digital affinity profiling via proximity ligation, sequencing); 10 mM Tris-HCl pH 7.5, 50 mM NaCl, 1 mM DTT, 4% glycerol, room temperature, 30 min; GST-TFs on glutathione beads, 16-mer random dsDNA library, 0.1% formaldehyde crosslink after washing; high values mean tight binding
# [1] = biological target: T1, FLI1 (Homo sapiens, UniProt Q01543 1-452); details: protein: recombinant; tags: N-terminal GST; dsDNA, one strand shown
# T1 sequence: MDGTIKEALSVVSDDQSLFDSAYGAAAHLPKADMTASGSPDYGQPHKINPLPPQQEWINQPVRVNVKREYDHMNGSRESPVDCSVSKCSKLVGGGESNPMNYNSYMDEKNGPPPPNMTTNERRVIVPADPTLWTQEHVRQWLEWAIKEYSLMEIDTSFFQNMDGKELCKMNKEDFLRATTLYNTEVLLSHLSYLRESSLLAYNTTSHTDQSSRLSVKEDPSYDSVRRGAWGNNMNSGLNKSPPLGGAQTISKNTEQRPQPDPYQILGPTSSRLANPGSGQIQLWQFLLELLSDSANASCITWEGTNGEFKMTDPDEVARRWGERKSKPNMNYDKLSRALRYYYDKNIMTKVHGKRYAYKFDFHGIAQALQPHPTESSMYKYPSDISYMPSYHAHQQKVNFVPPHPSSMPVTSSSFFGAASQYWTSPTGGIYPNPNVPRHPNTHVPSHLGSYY
# Procedure, shortened: (§1)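 A tag-only sample was pooled with DNA-barcoded human transcription factors that had been expressed in yeast as GST fusions and captured on glutathione beads. The pools were incubated for 30 min at room temperature with 200 nmole of a random double-stranded 16-mer DNA library in Tris/NaCl/DTT/glycerol buffer, then washed, crosslinked with 0.1% formaldehyde, proximity-ligated (BsaI/T4 ligase, 1 h, 37 °C), PCR-amplified and sequenced on an Illumina NextSeq500. Binding signal is each hexamer's read frequency for a factor divided by its frequency for the tag-only sample.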
# [2] = biological target: T2, ELK1 (Homo sapiens, UniProt P19419 1-428); details: protein: recombinant; tags: N-terminal GST; dsDNA, one strand shown
# T2 sequence: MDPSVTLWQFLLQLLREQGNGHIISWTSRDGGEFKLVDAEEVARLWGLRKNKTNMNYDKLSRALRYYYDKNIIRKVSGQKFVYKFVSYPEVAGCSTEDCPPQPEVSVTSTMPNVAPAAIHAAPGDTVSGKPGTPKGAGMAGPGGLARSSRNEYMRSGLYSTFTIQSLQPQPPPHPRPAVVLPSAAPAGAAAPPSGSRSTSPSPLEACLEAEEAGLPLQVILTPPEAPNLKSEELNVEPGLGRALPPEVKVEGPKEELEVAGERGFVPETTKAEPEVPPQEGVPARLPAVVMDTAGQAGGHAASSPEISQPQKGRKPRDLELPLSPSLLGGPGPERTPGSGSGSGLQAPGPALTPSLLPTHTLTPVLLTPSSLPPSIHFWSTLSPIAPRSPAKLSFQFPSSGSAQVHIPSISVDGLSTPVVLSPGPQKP
# Procedure, shortened: as §1
# [3] = biological target: T3, GABPA (Homo sapiens, UniProt Q06546 1-454); details: protein: recombinant; tags: N-terminal GST; dsDNA, one strand shown
# T3 sequence: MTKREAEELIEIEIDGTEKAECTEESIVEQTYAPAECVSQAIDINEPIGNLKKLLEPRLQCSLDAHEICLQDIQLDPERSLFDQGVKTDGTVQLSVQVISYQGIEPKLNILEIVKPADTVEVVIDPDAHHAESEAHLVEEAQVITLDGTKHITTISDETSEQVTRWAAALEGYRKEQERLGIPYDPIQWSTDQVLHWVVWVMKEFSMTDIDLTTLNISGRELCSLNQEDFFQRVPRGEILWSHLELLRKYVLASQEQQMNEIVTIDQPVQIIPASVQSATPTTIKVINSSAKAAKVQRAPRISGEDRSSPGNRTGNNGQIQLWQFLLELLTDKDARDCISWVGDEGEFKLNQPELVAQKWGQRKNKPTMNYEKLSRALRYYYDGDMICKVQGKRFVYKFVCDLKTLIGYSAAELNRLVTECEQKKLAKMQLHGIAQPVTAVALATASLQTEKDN
# Procedure, shortened: as §1
# [4] = biological target: T4, ERG (Homo sapiens, UniProt P11308 1-479); details: protein: recombinant; tags: N-terminal GST; dsDNA, one strand shown
# T4 sequence: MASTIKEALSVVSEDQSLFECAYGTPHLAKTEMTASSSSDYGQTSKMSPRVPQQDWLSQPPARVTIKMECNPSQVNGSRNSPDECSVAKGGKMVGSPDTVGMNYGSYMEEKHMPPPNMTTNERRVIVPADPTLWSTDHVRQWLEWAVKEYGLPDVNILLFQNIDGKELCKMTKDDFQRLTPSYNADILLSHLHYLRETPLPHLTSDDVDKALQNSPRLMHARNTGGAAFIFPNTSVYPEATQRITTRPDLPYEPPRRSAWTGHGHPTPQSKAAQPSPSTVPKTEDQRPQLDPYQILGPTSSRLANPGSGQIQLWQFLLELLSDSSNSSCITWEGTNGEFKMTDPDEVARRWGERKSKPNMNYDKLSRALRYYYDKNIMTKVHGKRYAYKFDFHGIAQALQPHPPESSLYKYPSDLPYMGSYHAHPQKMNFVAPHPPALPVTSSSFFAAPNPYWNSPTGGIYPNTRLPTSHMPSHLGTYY
# Procedure, shortened: as §1
# [5] = biological target: ELF1 (Homo sapiens, UniProt P32519 1-619); details: protein: recombinant; tags: N-terminal GST; dsDNA, one strand shown
# Procedure, shortened: as §1
# [6] = biological target: T5, EHF (Homo sapiens, UniProt Q9NZC4 1-300); details: protein: recombinant; tags: N-terminal GST; dsDNA, one strand shown
# T5 sequence: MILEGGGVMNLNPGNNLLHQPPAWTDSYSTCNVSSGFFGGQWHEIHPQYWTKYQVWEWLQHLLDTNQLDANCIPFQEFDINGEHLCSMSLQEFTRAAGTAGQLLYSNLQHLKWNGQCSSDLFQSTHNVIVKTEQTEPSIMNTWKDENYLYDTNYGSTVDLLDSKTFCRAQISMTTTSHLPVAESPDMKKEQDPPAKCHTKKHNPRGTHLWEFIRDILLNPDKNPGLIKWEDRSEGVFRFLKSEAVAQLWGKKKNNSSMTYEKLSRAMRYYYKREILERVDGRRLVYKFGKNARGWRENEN
# Procedure, shortened: as §1
# [7] = biological target: SPI1 (Homo sapiens, UniProt P17947 1-270); details: protein: recombinant; tags: N-terminal GST; dsDNA, one strand shown
# Procedure, shortened: as §1
# [8] = biological target: SPIB (Homo sapiens, UniProt Q01892 1-262); details: protein: recombinant; tags: N-terminal GST; dsDNA, one strand shown
# Procedure, shortened: as §1
# [9] = biological target: T6, ELK3 (Homo sapiens, UniProt P41970 1-407); details: protein: recombinant; tags: N-terminal GST; dsDNA, one strand shown
# T6 sequence: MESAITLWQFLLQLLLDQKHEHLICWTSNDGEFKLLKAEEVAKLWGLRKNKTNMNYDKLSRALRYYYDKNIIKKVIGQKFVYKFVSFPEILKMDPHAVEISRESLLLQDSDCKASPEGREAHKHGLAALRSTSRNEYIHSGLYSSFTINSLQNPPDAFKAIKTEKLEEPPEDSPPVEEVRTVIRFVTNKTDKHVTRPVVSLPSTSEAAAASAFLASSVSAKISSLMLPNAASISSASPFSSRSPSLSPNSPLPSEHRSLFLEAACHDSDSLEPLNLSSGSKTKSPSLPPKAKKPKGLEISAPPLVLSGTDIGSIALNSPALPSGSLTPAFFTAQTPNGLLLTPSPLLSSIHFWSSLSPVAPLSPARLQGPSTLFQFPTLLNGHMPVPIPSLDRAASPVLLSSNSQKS
# Procedure, shortened: as §1
# [10] = biological target: T7, FEV (Homo sapiens, UniProt Q99581 1-238); details: protein: recombinant; tags: N-terminal GST; dsDNA, one strand shown
# T7 sequence: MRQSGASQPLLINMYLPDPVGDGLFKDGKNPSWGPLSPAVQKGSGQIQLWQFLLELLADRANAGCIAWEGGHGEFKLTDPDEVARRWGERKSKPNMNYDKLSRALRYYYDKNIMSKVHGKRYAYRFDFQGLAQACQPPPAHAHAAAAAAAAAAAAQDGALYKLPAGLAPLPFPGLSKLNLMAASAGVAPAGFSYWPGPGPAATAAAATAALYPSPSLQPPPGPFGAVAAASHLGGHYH
# Procedure, shortened: as §1
# [11] = biological target: ETV5 (Homo sapiens, UniProt P41161 1-510); details: protein: recombinant; tags: N-terminal GST; dsDNA, one strand shown
# Procedure, shortened: as §1
# [12] = biological target: HSF1 (Homo sapiens, UniProt Q00613 1-529); details: protein: recombinant; tags: N-terminal GST; chain copies: 3; dsDNA, one strand shown
# Procedure, shortened: as §1
# [13] = biological target: T8, SPIC (Homo sapiens, UniProt Q8N5J4 1-248); details: protein: recombinant; tags: N-terminal GST; dsDNA, one strand shown
# T8 sequence: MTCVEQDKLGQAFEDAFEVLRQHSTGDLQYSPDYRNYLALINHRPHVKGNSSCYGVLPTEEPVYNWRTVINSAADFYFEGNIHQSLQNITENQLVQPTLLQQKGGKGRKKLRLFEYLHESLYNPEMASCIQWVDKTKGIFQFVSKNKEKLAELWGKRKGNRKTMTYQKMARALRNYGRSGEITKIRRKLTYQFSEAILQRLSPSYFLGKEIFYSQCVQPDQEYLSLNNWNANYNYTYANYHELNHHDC
# Procedure, shortened: as §1
# [14] = biological target: ELF4 (Homo sapiens, UniProt Q99607 1-663); details: protein: recombinant; tags: N-terminal GST; dsDNA, one strand shown
# Procedure, shortened: as §1
# [15] = biological target: T9, ELK4 (Homo sapiens, UniProt P28324-2 1-405); details: protein: recombinant; tags: N-terminal GST; dsDNA, one strand shown
# T9 sequence: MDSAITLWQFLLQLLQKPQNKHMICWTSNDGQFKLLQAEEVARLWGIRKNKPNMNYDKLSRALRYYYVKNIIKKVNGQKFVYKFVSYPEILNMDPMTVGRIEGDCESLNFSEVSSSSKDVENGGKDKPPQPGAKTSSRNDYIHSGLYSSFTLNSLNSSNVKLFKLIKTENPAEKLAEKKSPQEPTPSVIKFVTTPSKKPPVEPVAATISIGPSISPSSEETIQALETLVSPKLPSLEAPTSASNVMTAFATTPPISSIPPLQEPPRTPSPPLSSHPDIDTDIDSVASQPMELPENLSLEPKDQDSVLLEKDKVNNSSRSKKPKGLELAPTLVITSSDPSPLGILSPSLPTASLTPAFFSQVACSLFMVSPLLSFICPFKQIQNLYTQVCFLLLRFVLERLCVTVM
# Procedure, shortened: as §1
# [16] = biological target: T10, ETV2 (Homo sapiens, UniProt O00321 1-342); details: protein: recombinant; tags: N-terminal GST; dsDNA, one strand shown
# T10 sequence: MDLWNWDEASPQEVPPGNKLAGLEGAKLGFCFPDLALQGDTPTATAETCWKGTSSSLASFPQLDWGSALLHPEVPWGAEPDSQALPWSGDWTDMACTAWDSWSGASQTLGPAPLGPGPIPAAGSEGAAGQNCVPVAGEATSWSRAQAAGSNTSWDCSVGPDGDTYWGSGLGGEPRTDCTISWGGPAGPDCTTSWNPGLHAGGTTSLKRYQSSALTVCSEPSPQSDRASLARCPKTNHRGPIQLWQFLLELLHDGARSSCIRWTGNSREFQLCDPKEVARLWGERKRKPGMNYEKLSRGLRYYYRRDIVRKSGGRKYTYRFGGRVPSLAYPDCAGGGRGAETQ
# Procedure, shortened: as §1
# [17] = biological target: T11, ELF3 (Homo sapiens, UniProt P78545 1-371); details: protein: recombinant; tags: N-terminal GST; dsDNA, one strand shown
# T11 sequence: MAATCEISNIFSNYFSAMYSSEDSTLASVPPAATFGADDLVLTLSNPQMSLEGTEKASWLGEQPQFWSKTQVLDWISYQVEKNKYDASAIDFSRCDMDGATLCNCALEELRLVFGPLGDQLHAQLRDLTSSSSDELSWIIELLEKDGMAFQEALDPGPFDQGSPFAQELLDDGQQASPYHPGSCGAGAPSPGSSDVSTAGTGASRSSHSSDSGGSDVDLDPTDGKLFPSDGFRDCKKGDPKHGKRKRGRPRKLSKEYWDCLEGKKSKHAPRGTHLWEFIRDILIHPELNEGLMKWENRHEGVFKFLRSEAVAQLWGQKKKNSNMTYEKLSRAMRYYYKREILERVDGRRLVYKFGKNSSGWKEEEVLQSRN
# Procedure, shortened: as §1
# [18] = biological target: CRX (Homo sapiens, UniProt O43186 1-299); details: protein: recombinant; tags: N-terminal GST; dsDNA, one strand shown
# Procedure, shortened: as §1
# [19] = biological target: ETV1 (Homo sapiens, UniProt P50549 1-477); details: protein: recombinant; tags: N-terminal GST; dsDNA, one strand shown
# Procedure, shortened: as §1
# Sequence of HSF1 (Q00613 whole entry): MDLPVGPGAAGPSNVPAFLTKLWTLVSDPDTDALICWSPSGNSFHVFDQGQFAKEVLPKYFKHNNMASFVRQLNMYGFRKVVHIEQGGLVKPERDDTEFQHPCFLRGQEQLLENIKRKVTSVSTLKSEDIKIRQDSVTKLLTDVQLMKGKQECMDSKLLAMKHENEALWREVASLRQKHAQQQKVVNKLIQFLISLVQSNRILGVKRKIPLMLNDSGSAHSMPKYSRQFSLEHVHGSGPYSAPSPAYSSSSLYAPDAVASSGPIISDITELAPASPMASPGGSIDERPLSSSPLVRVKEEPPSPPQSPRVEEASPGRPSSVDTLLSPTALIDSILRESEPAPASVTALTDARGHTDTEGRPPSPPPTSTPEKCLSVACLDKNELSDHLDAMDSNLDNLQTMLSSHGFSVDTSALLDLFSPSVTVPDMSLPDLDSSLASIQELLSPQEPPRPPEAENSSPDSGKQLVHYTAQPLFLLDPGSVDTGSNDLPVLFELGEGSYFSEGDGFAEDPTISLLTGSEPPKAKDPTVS
# Sequence of ETV1 (P50549 whole entry): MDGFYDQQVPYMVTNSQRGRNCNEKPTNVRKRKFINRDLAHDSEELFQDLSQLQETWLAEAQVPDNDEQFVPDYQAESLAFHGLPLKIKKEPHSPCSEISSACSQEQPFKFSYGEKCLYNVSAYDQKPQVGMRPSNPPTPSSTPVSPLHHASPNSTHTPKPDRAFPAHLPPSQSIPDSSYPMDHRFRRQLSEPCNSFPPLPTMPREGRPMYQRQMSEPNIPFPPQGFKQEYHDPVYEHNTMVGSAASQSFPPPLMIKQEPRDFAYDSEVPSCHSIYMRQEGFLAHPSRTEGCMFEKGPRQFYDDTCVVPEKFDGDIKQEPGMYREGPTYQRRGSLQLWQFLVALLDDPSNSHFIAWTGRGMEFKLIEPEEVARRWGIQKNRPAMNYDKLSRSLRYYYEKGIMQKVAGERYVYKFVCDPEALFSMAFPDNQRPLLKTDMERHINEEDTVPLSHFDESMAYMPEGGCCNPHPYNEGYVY
# Sequence of ETV5 (P41161 whole entry): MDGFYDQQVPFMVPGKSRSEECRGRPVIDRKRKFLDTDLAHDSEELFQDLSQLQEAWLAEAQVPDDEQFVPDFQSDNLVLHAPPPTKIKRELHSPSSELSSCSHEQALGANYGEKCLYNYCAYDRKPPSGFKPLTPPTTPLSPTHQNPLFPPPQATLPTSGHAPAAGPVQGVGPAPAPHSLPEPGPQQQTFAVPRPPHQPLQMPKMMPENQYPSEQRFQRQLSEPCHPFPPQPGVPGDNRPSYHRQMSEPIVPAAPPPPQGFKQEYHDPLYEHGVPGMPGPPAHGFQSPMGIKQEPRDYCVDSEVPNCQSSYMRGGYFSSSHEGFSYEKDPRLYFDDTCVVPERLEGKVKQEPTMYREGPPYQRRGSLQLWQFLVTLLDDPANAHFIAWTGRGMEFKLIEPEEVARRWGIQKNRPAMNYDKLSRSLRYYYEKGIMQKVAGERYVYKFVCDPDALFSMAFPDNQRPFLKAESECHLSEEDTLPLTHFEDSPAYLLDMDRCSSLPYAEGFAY
# Sequence of ELF4 (Q99607 whole entry): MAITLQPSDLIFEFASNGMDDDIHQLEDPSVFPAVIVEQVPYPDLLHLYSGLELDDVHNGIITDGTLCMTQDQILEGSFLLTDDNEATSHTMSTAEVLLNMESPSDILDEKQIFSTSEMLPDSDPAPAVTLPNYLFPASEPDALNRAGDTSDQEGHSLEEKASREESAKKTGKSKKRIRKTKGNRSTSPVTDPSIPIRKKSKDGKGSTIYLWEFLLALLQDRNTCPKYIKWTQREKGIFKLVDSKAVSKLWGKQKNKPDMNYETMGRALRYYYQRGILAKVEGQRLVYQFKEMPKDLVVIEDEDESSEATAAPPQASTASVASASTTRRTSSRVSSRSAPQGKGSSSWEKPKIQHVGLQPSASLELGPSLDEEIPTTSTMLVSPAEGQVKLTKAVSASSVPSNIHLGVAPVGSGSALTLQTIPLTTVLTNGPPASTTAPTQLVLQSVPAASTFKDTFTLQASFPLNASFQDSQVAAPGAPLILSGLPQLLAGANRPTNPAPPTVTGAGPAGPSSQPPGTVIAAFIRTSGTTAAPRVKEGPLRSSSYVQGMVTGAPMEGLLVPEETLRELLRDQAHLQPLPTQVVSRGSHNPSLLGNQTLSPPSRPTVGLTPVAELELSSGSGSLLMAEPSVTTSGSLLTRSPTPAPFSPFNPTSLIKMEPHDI
# Sequence of ELF1 (P32519 whole entry): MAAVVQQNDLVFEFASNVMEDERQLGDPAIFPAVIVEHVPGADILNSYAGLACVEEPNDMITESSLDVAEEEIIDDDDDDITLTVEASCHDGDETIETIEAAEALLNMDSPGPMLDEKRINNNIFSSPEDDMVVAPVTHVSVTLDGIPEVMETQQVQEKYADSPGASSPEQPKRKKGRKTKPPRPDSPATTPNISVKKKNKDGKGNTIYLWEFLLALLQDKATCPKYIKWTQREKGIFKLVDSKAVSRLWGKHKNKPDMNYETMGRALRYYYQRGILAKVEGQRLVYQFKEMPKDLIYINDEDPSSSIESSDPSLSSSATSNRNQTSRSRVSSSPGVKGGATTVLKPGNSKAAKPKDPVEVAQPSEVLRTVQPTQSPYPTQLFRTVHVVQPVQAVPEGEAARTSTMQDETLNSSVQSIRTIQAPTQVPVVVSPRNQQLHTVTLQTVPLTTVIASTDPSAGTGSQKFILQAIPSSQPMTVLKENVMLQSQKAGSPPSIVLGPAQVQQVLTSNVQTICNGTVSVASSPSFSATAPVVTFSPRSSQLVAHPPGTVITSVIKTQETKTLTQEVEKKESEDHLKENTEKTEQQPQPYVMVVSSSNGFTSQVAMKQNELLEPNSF
# Sequence of SPIB (Q01892 whole entry): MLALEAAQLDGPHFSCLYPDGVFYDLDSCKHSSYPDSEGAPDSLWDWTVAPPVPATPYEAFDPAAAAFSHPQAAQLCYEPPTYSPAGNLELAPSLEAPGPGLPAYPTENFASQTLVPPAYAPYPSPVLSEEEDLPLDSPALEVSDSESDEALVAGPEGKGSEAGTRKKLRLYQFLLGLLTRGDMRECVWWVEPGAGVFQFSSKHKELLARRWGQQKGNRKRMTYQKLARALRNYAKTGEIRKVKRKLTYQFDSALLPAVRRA
# Sequence of CRX (O43186 whole entry): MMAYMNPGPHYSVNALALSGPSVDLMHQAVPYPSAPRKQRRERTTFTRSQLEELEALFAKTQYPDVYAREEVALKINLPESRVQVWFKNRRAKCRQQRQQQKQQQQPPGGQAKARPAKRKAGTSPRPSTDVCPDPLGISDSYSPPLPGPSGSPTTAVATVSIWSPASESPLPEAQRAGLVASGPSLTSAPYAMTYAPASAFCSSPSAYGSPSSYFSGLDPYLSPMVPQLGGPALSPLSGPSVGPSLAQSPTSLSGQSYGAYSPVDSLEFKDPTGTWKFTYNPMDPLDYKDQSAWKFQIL
sequence,measurement,setting,value
TATCGT,binding signal,[1],"1.18 fold enrichment (6-mer frequency, TF over GST control)"
same,binding signal,[2],"1.28 fold enrichment (6-mer frequency, TF over GST control)"
same,binding signal,[3],"1.04 fold enrichment (6-mer frequency, TF over GST control)"
same,binding signal,[4],"1.14 fold enrichment (6-mer frequency, TF over GST control)"
same,binding signal,[5],"1.14 fold enrichment (6-mer frequency, TF over GST control)"
same,binding signal,[6],"1.1 fold enrichment (6-mer frequency, TF over GST control)"
same,binding signal,[7],"1.07 fold enrichment (6-mer frequency, TF over GST control)"
same,binding signal,[8],"1.2 fold enrichment (6-mer frequency, TF over GST control)"
same,binding signal,[9],"1.18 fold enrichment (6-mer frequency, TF over GST control)"
same,binding signal,[10],"1.05 fold enrichment (6-mer frequency, TF over GST control)"
same,binding signal,[11],"1.12 fold enrichment (6-mer frequency, TF over GST control)"
same,binding signal,[12],"1.17 fold enrichment (6-mer frequency, TF over GST control)"
same,binding signal,[13],"1.09 fold enrichment (6-mer frequency, TF over GST control)"
same,binding signal,[14],"1.07 fold enrichment (6-mer frequency, TF over GST control)"
same,binding signal,[15],"1.13 fold enrichment (6-mer frequency, TF over GST control)"
same,binding signal,[16],"1.16 fold enrichment (6-mer frequency, TF over GST control)"
same,binding signal,[17],"1.15 fold enrichment (6-mer frequency, TF over GST control)"
same,binding signal,[18],"1.28 fold enrichment (6-mer frequency, TF over GST control)"
same,binding signal,[19],"1.21 fold enrichment (6-mer frequency, TF over GST control)"
